# The source made the active and inactive calls.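 How the source made its calls: active means potency half-maximal inhibitory concentration below 100 µM; inconclusive means dose-dependent response but potency above 100 µM; inactive means the rest.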
# Molecular target: Lysine-specific demethylase 4E (Homo sapiens) (UniProt B2RXH2)
# Assay: AlphaScreen Assay for Inhibitors of Human Jumonji Domain Containing 2E (JMJD2E)
# Settings: recombinant JMJD2E, H3K9me3 peptide demethylation
# Description: The fine interplay among methylation states of several lysine residues on the tails of histone proteins is a major determinant of the transcriptional state of the associated DNA coding regions and is commonly referred to as the histone code. Histone lysine demethylases catalyze the removal of methyl groups from methylated lysine sidechains on histones H3 and H4, thus antagonizing the reactions catalyzed by histone lysine methyltransferases. […] In search for novel inhibitors of JMJD2E demethylase, a member of the largest set of histone demethylases belonging to the Fe(II) and 2-oxoglutarate oxygenase (2OG) superfamily, we performed a quantitative high-throughput screen (Inglese 2006). See AID 2147 for details on the primary screen. The assay here is a secondary AlphaScreen screen used to validate follow-up compounds. References: Inglese, J., Auld, D., Jadhav, A., Johnson, R., Simeonov, A., Yasgar, A., Zheng, W. and Austin, C. […]
# Assay Buffer: 50 mM HEPES pH7.5, 0.01% Tween-20, 0.1% BSA (Cohn Fraction V; Sigma A7030) Peptide: biotin-[…](me3/2)STGGKA Antibody: Abcam Ab1220, Anti-H3K9Me2 Final concentration of components in enzyme reaction: JMJD2E 5 nM, Peptide 30 nM, […] L-Ascorbic Acid, […], DMSO 0.1% Alphascreen beads made up in the dark in assay buffer and pre-incubated for 1 hour in the dark. […] Read plate on BMG Labtech Pherastar FS
# Sequence of Lysine-specific demethylase 4E (Homo sapiens) (B2RXH2 1-337 limits assumed): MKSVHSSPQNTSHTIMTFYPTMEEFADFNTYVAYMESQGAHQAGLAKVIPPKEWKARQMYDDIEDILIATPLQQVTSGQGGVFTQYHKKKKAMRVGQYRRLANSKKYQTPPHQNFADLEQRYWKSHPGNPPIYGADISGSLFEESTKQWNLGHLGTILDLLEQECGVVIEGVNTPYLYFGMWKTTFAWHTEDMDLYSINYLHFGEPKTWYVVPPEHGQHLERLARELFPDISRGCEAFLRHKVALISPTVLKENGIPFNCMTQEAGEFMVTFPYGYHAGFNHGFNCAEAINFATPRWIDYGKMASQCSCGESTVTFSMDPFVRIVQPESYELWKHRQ
row,Compound,Potency
1,Oc1ccc(CNc2cccc(F)c2)c2cccnc12,1490 nM (active)
2,O=S(=O)(Nc1ccc(O)c2ncccc12)c1ccccc1F,435 nM (active)
